Laboratory results published in PubChem BioAssay (NCI).
Several values for one entry are separate records, joined by “and”; a condition that tells them apart may be missing. Identical values can stand only once. About 83,000 compounds went through this panel and 20% of them were active in at least one assay; those are over-represented in the sample as a whole.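 Method: cells in 96-well plates; compound added at one concentration; 48 h incubation; percent growth measured; values under 10 scored active.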 Values without a mark were called inactive. Activity calls are given as the source filed them.

Columns and labels:
Assay in all cases: NCI-60 one-dose screen, 48 h (100 = growth as untreated, 0 = no growth, -100 = all killed)
Settings in all cases: 10 µM unless noted
HCT-15 colon = tested on: HCT-15 colon
HT29 colon = tested on: HT29 colon
SNB-75 CNS = tested on: SNB-75 CNS
SNB-19 CNS = tested on: SNB-19 CNS
U251 CNS = tested on: U251 CNS
PC-3 prostate = tested on: PC-3 prostate
SK-MEL-5 melanoma = tested on: SK-MEL-5 melanoma
UACC-62 melanoma = tested on: UACC-62 melanoma
LOX IMVI melanoma = tested on: LOX IMVI melanoma
SK-MEL-28 melanoma = tested on: SK-MEL-28 melanoma

Row | SMILES | growth (HCT-15 colon) | growth (HT29 colon) | growth (SNB-75 CNS) | growth (SNB-19 CNS) | growth (U251 CNS) | growth (PC-3 prostate) | growth (SK-MEL-5 melanoma) | growth (UACC-62 melanoma) | growth (LOX IMVI melanoma) | growth (SK-MEL-28 melanoma)
1 | COc1ccc(-c2cc(-c3cc(OC)c(OC)c(OC)c3)c(C#N)c(=O)n2CCCCC(=O)O)cc1 | 77.3% | 99.4% | 51.8% | 96.3% | 91.5% | 90.9% | 93.6% | 89.8% | 78.6% | 112%
2 | Cc1ccc(NC(=O)N/C(N)=N/c2nc(=O)c3ccccc3s2)cc1 | 104% | 103% | 83.1% | 93% | 99.7% | 101% | 93.4% | 83% | 104% | 102%
3 | COc1cc(OC)cc(-c2ccc(-c3ccc(C(=N)N)cn3)s2)c1 | 41.7% | 37.2% | 94.6% | 92.1% | 5.78% (active) | 69.1% | 80.5% | 98.2% | 14% | 109%
4 | COc1cc(CNC(=O)CCCC/C=C/C(C)C)ccc1O | 104% and 96.9% | 104% | 93% and 100% | 90.9% and 104% | 101% and 98% | 86.6% and 88.1% | 97.8% and 97.5% | 96.6% and 104% | 89% and 86.9% | 116% and 112%
5 | Cn1cc(-c2csc(-c3cn(CCOC(N)=O)c4ccccc34)n2)c2cccnc21 | 64% | 47.6% | 80.7% | 78.6% | 77.8% | 63.6% | 71.9% | 72.2% | 79% | 92.5%
6 | COc1nc2ccc(C)cc2cc1/C=[N+](\[O-])c1ccccc1 | 77.2% | 95.1% | 79.5% | 86.6% | 95.4% | 68.2% | 96.2% | 76.6% | 77.8% | 97.6%
7 | CCOC(=O)C(=Cc1ccc(C#N)cc1)C(=O)OCC | -21% (active) | -39.7% (active) | 42.9% | 65.2% | 50.3% | 33.3% | 59.6% | 10.6% | -54.9% (active) | -17.7% (active)
8 | Cc1[nH]c(C(=O)Nc2nc3ccc(NC(=O)CCN)cc3s2)c(Cl)c1Cl | 83.2% | 88.9% | 81.6% | 78.6% | 47.1% | 65.5% | 83.8% | 44.4% | 19.7% | 97.8%
9 | COc1ccc(/C=N\Nc2nc(SCC(C)C)nc(-c3ccc(OC)cc3)c2C#N)cc1 | 71% | 56.4% | -23.3% (active) | 31% | -7.88% (active) | 53.6% | 77.2% | 86.1% | 31.9% | 101%
10 | [2H]C([2H])([2H])Oc1cc(F)ccc1/C=C/C(=O)/C=C(/C=C/c1ccc(F)cc1OC([2H])([2H])[2H])OB(F)F | 25.3% | 32.4% | 81.1% | 56.9% | 31.7% | 43.8% | 30.6% | 20.9% | 2.12% (active) | 29.5%
11 | CCn1cc(C(=O)NN=C2CCCC2)c(=O)c2ccc(C)nc21 | 96.6% | 96.9% | 86.1% | 96.6% | 96.5% | 85.6% | 92.8% | 78.6% | 98.1% | 90.9%
12 | Cc1nc(Nc2ncc(C(=O)Nc3c(C)cccc3Cl)s2)cc(N2CCN(CCO)CC2)n1 | 32.5% and 21.3% | 5.06% (active) and -19.7% (active) | -32.6% (active) and -35.7% (active) | 68.7% and 40.1% | 57.6% and 37.2% | 54.1% and 40.7% | 66.6% and 53.8% | 55.3% and 34.9% | -66.3% (active) and -93.8% (active) | 64% and 36%
13 | CCc1c2c(nc3ccc(OCc4ccc(B5OC(C)(C)C(C)(C)O5)cc4)cc13)-c1cc3c(c(=O)n1C2)COC(=O)[C@]3(O)CC | 32.9% | 10.2% | 5.99% (active) | 8.91% (active) | -8.07% (active) | 26.9% | -54.8% (active) | -40.7% (active) | -55.2% (active) | 32.8%
14 | O=C(Nc1ccccc1C(=O)N/N=C(\c1ccccc1)c1ccccn1)c1ccccc1 | 25.7% | 22.1% | 64% | 27.9% | 10.8% | 43.7% | -20.9% (active) | -10.4% (active) |  | 31.9%
15 | O=C1CCc2c(sc3[nH]c(=S)n(Cc4ccc(Cl)cc4)c(=O)c23)C1 | -13.5% (active) | 14.5% | 3.19% (active) | 19.8% | 5.03% (active) | 3.57% (active) | -81.1% (active) | 0.777% (active) |  | 19.6%
16 | CON1CCC[C@]2(C)[C@H]3CC[C@@H]4[C@H]5[C@@H](O)C(C)(C)CC[C@]5(CO)CC[C@@]4(C)[C@]3(C)CC[C@H]2C1(C)C | 106% | 91.2% | 98.7% | 100% | 90% | 59.6% | 102% | 96% |  | 107%
17 | CCCCCCCCn1ccc2cc(NC(=O)CN3CCN(c4nc(C)cc(N5CCCCC5)n4)CC3)ccc21 | 73.2% | 57.4% | 87.6% | 94.3% | 80.4% | 71.8% | 82.1% | 81.2% |  | 94.6%
18 | CC(=O)N1N=C(c2ccc(Nc3nc(Nc4ccc(F)cc4)nc(Nc4ccc(Cl)cc4)n3)cc2)CC1c1ccc(N(C)C)cc1 (stereo not given) | 38.4% | 36.8% | 40.3% | 59.2% | 53.7% | 22.2% | 32.4% | 35.2% |  | 60%
19 | Cc1c(CC(=O)OCCO)cc(-c2ccc(Cl)cc2)n1-c1ccccc1 | 94.4% | 101% | 65.9% | 95.3% | 91.7% | 101% | 88.8% | 77.7% | 94% | 109%
20 | COc1ccccc1/C=C1\COc2ccc(O)c(O)c2C1=O | -13.3% (active) | 57.5% | 11.6% | 43.7% | 15.3% | 33.1% | 41.6% | 14.8% |  | 47.9%
21 | O=S(=O)(O)c1ccc(N=Nc2ccc(N=Nc3cccc4ccccc34)c(S(=O)(=O)O)c2)cc1 | 114% | 105% | 89.7% | 110% | 102% | 84.5% | 86.4% | 98.4% |  | 110%
22 | COc1ccc(S(=O)(=O)Nc2cc(Sc3cccc4cccnc34)c(O)c3ccccc23)cc1 | 10.9% | -37.8% (active) | 62.5% | 43% | 4.81% (active) | 26.3% | -32.7% (active) | -28.1% (active) | -55.8% (active) | -2.3% (active)
23 | COc1cc(NC2CCCCC2O)c2nc(-c3ccc(Cl)cc3)ccc2c1 (stereo not given) | 49.6% and 62.8% | 54.2% and 67.9% | 82% and 103% | 83.4% and 93.6% | 56.8% and 68.8% | 70.1% | 96.6% and 98.1% | 83.7% and 94.7% |  | 94.2% and 96.7%
24 | CCCCCCCCCCCCCCCCCCOc1cccc(CC(=O)OCC[N+](CC)(CC)CC)c1 | 81.3% | 64.5% | 61.9% | 38.3% | 37.6% | 55.4% | 29.8% | 63% | 56.5% | 92.8%
25 | COc1cc(CNC(=O)CCCC/C=C/C(C)C)ccc1OCc1cn(-c2ccc([N+](=O)[O-])cc2)nn1 | 96.2% | 98.1% | 83.9% | 97.4% | 86.4% | 78% | 76.1% | 69.3% |  | 102%
26 | C/C=C(\C)C(=O)N[C@H]1CC[C@]2(C)C3CC[C@@]4(C)C(CC[C@@H]4C(C)N(C)C)C3CCC2[C@H]1OC(C)=O (stereo not given in full) | -78.4% (active) | -68.4% (active) | -50% (active) | -58.7% (active) | -66.1% (active) | 0.354% (active) | -100% (active) | -51.7% (active) |  | -97.5% (active)
